The source of these data is PubChem BioAssay (NCI).

Among the test systems are SK-MEL-2 melanoma; EKVX NSCLC; SN12C renal; UO-31 renal; TK-10 renal; A498 renal; CCRF-CEM leukemia; MOLT-4 leukemia; SR leukemia; RPMI-8226 leukemia; OVCAR-8 ovarian; OVCAR-5 ovarian; OVCAR-4 ovarian; SK-OV-3 ovarian; IGROV1 ovarian; OVCAR-3 ovarian; HS 578T breast; NCI/ADR-RES ovarian.
What all share (assay): NCI-60 one-dose screen, 48 h (100 = growth as untreated, 0 = no growth, -100 = all killed)
Common to all, as to details: 10 µM unless noted

This is part of a sample that, as a whole, favours compounds with a hit. Of some 83,000 tested, about 20% had one in any assay.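 96-well plates, one dose, 48 hours. Percent growth reported; active if below 10.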 A number with no mark means an inactive call. Calls of active or inactive are those of the source.

On to `O=C(CSc1nnc(-c2ccc(Cl)cc2)o1)Nc1ccc(C(=O)/C=C/c2ccccc2)cc1`, for which the growth in the assay on SK-MEL-2 melanoma is 92.9%; in the assay with EKVX NSCLC, 98%; in the assay on SN12C renal, 95.5%; in the assay on UO-31 renal, 80.1%; in the assay with TK-10 renal, 93.7%; in the assay with A498 renal it was 95.7%. For the same compound, the growth in the assay on CCRF-CEM leukemia is 86.1%; with MOLT-4 leukemia, 93.1%; with SR leukemia it was 60.4%; in the assay with RPMI-8226 leukemia, 68.7%; in the assay on OVCAR-8 ovarian it was 97.3%; with OVCAR-5 ovarian, 106%. Further, the growth with OVCAR-4 ovarian was 101%; in the assay on SK-OV-3 ovarian, 117%; in the assay with IGROV1 ovarian it was 95.7%; in the assay with OVCAR-3 ovarian, 108%; with HS 578T breast, 101%; in the assay with NCI/ADR-RES ovarian it was 88.1%.

On to `O=C(NNC(=O)c1ccc([N+](=O)[O-])cc1)c1ccc([N+](=O)[O-])cc1`, for which the growth is 107% in the assay with SK-MEL-2 melanoma; 93.7% in the assay with EKVX NSCLC; 112% in the assay with SN12C renal; 95.4% in the assay on UO-31 renal; 96.1% in the assay with TK-10 renal; 90.5% in the assay on A498 renal. The growth is 91.6% with CCRF-CEM leukemia; 100% in the assay on MOLT-4 leukemia; 99.1% with SR leukemia; 95.5% in the assay with RPMI-8226 leukemia; 112% with OVCAR-8 ovarian; 102% in the assay on OVCAR-5 ovarian. Moreover, the growth in the assay with OVCAR-4 ovarian was 93.8%; in the assay on SK-OV-3 ovarian, 96.1%; with IGROV1 ovarian it was 112%; in the assay on OVCAR-3 ovarian it was 104%; in the assay on HS 578T breast it was 104%; in the assay on NCI/ADR-RES ovarian, 104%.

On to `COc1ccc2c(c1)O/C(=C/c1ccc(OCC(=O)Nc3ccc(S(N)(=O)=O)cc3)cc1)C2=O`, for which the growth was 97.7% with SK-MEL-2 melanoma; 97.5% with EKVX NSCLC; 98.1% with SN12C renal; 85.6% with UO-31 renal; 115% in the assay with TK-10 renal; 91.5% in the assay with A498 renal. Moreover, the growth in the assay with CCRF-CEM leukemia was 94.6%; in the assay with MOLT-4 leukemia, 88.3%; in the assay on SR leukemia, 79.1%; in the assay on RPMI-8226 leukemia it was 91.3%; in the assay on OVCAR-8 ovarian it was 98.6%; with OVCAR-5 ovarian it was 103%. The growth in the assay on OVCAR-4 ovarian was 102%; in the assay on SK-OV-3 ovarian, 102%; in the assay with IGROV1 ovarian, 111%; in the assay on OVCAR-3 ovarian it was 104%; in the assay on HS 578T breast, 99.4%; in the assay with NCI/ADR-RES ovarian it was 103%.

As to `CC12CCC3C(CCC4CC(O)CCC43C)C1C/C(=C/O)C(=O)O2` (configuration not stated), the growth with SK-MEL-2 melanoma is 104%; in the assay with EKVX NSCLC, 104%; in the assay on SN12C renal, 104%; in the assay on UO-31 renal, 91%; with TK-10 renal, 89.4%; with A498 renal, 62.7%. Further, the growth in the assay on CCRF-CEM leukemia is 92.6%; in the assay on MOLT-4 leukemia it was 101%; in the assay with SR leukemia, 96.1%; in the assay on RPMI-8226 leukemia, 91.3%; with OVCAR-8 ovarian, 104%; in the assay on OVCAR-5 ovarian, 111%. In addition, the growth with OVCAR-4 ovarian is 134%; in the assay on SK-OV-3 ovarian, 105%; in the assay with IGROV1 ovarian, 105%; with OVCAR-3 ovarian, 103%; with HS 578T breast it was 98.4%; in the assay with NCI/ADR-RES ovarian it was 108%.

`COc1ccc(Cn2cc3c(c2-c2cc(OC)c(OC)c(OC)c2)CCc2c(CO)noc2-3)cc1`: the growth with SK-MEL-2 melanoma was 49.5%; in the assay with EKVX NSCLC, 45.8%; in the assay on SN12C renal, 30.3%; in the assay with UO-31 renal, 30.1%; in the assay with TK-10 renal it was 74.5%; in the assay on A498 renal, 18.2%. Further, the growth in the assay with CCRF-CEM leukemia is 19.6%; in the assay with MOLT-4 leukemia, 16.6%; with SR leukemia, 22.2%; in the assay on RPMI-8226 leukemia, 21.7%; with OVCAR-8 ovarian, 22.4%; in the assay with OVCAR-5 ovarian, 56.6%. In addition, the growth in the assay with OVCAR-4 ovarian was 68.9%; with SK-OV-3 ovarian, 39.9%; in the assay with IGROV1 ovarian it was 40.8%; in the assay on OVCAR-3 ovarian, 5.3% (active); with HS 578T breast, 9.56% (active); with NCI/ADR-RES ovarian, 8.59% (active).

On to `CCc1c(C)c2cc(-n3c(-c4ccc(OC)cc4)csc3=N)c(O)c(C)c2oc1=O`, for which the growth was 10.7% in the assay with SK-MEL-2 melanoma; 19.4% in the assay on EKVX NSCLC; 10.2% with SN12C renal; 14.3% with UO-31 renal; 64.7% in the assay on TK-10 renal; 17.1% in the assay on A498 renal. Besides, the growth was 7.21% (active) in the assay with CCRF-CEM leukemia; 6.48% (active) with MOLT-4 leukemia; 3.54% (active) with SR leukemia; -9.39% (active) in the assay on RPMI-8226 leukemia; 17.9% in the assay on OVCAR-8 ovarian; 44% with OVCAR-5 ovarian. Besides, the growth was 12.3% with OVCAR-4 ovarian; 43.8% in the assay with SK-OV-3 ovarian; 25.1% in the assay on IGROV1 ovarian; 9% (active) with OVCAR-3 ovarian; 24.5% in the assay with HS 578T breast; 11.4% with NCI/ADR-RES ovarian.

As to `C=C1C(=O)O[C@H]2[C@H]1CC/C(C(=O)Nc1ccc(OC)c(C(N)=O)c1O)=C\CC[C@@]1(C)O[C@@H]21`, the growth was 71.3% in the assay on SK-MEL-2 melanoma; 73.4% in the assay with EKVX NSCLC; 61.1% with SN12C renal; 37.8% in the assay with UO-31 renal; 22.6% in the assay on TK-10 renal; 78.3% with A498 renal. Besides, the growth in the assay on CCRF-CEM leukemia was 3.64% (active); with MOLT-4 leukemia it was 13.9%; in the assay on SR leukemia, 22.3%; in the assay with RPMI-8226 leukemia it was 70.8%; in the assay with OVCAR-8 ovarian, 68.2%; with OVCAR-5 ovarian it was 75.1%. Moreover, the growth was 67.2% in the assay on OVCAR-4 ovarian; 80.7% with SK-OV-3 ovarian; 55.5% in the assay with IGROV1 ovarian; 25.4% in the assay on OVCAR-3 ovarian; 77.4% in the assay on HS 578T breast; 92.5% in the assay on NCI/ADR-RES ovarian.

Turning to `Cc1c(NC(=O)c2sc3nc4c(cc3c2N)CN(Cc2ccccc2)CC4)cccc1C(F)(F)F`, the growth in the assay on SK-MEL-2 melanoma was 49.5%; with EKVX NSCLC it was 62.1%; with SN12C renal, 55.2%; in the assay with UO-31 renal, 65.6%; with TK-10 renal, 96%; with A498 renal it was 52%. Also, the growth with CCRF-CEM leukemia was 15.6%; in the assay on MOLT-4 leukemia it was 25.9%; in the assay on SR leukemia it was 20.1%; in the assay on RPMI-8226 leukemia, 36.3%; in the assay with OVCAR-8 ovarian, 63.1%; in the assay on OVCAR-5 ovarian it was 79.6%. Further, the growth in the assay on OVCAR-4 ovarian was 60%; in the assay with SK-OV-3 ovarian, 77.8%; in the assay on IGROV1 ovarian, 51%; in the assay on OVCAR-3 ovarian it was 6.31% (active); with HS 578T breast it was 31%; with NCI/ADR-RES ovarian, 43.7%.

`COc1ccc(Cn2cc(COc3ccc4c5ccnc(C)c5n(CCCc5ccccc5)c4c3)nn2)cc1`: the growth in the assay on SK-MEL-2 melanoma was 64.4%; in the assay on EKVX NSCLC, 101%; in the assay with SN12C renal it was 69.1%; in the assay with UO-31 renal it was 70.5%; with TK-10 renal, 103%; in the assay with A498 renal, 88.8%. The growth in the assay on CCRF-CEM leukemia is 19.7%; in the assay on MOLT-4 leukemia it was 38.4%; with SR leukemia, -29% (active); with RPMI-8226 leukemia, -3.72% (active); in the assay on OVCAR-8 ovarian it was 61.9%; with OVCAR-5 ovarian, 111%. In addition, the growth is 70.2% with OVCAR-4 ovarian; 95.3% with SK-OV-3 ovarian; 75.3% in the assay with IGROV1 ovarian; 76% with OVCAR-3 ovarian; 77.8% in the assay with HS 578T breast; 67% in the assay on NCI/ADR-RES ovarian.
